An excerpt weighted towards active compounds, which were near 14% of everything screened.
CRE-bla Fsk – alters forskolin-stimulated CRE reporter signaling in CHO cells; 71,000 tested, 2.5% active; CHO CRE-bla reporter (cAMP response element driving beta-lactamase), forskolin EC10, beta-lactamase ratio; AID 662; Potency, µM (highest dose often 38.2 µM), inactives show top-dose activity change, negative = inhibition, most hits filed as activators; active = well fitted activation curve with a large enough effect in the signal ratio, with a control signal flat, not every such curve was filed as active; inconclusive = small, poorly fitted or top-dose-only effect, or effect the other way, or a change in a side signal; the % refers to the signal ratio; note: potency is the fitted concentration of half-maximal effect; % of control where 0% means no effect
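Titrated compounds plus EC10 NKH 477 on CHO CRE-bla cells, 3 h, 37 °C. CCF4, 2 h RT. Ratio 460/530 nm → AC50.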
4-MU autofl – compound fluoresces in the 4-MU spectral region | compound autofluorescence, 340/450 nm, 4-MU equivalents; stronger effect = higher value | max dye-equivalent concentration, M | 59,000 tested, 11% active | AID 589; in the data active = max dye-equivalent concentration above about 10 nM; inconclusive = mostly about 1.1 nM to 9.6 nM
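Compounds in 100 mM Tris, pH 8.0, sat 15 min at room temperature before fluorescence was read at 340 nm excitation/450 nm emission; a per-plate six-point 4-MU standard curve converted signals to dye-equivalent concentration at each compound concentration.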
A350 fluor – compounds fluorescent in Alexa 350 spectral region; 59,000 tested, 11% active; max dye-equivalent concentration, M; AID 590; Compound autofluorescence, 340/450 nm, Alexa 350 dye-equivalents; stronger effect = higher value; in the data active = max dye-equivalent concentration above about 10 nM; inconclusive = mostly about 1.1 nM to 9.6 nM
AID923 – qHTS Assay for Allosteric/Competitive Inhibitors of Caspase-1: Spectroscopic Profiling in AFC Spectral Region | 75,000 tested, 1.1% active | Potency, µM (top dose mostly 57.5 µM), without a hit: at the top dose fluorescence increase, usual class: activators | AID 923, 2007 | compound fluorescence, AFC spectral region (405/520 nm); note: potency is the fitted concentration of half-maximal effect; 0% is about no effect
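Compound autofluorescence profiled at 405 nm ex/520 nm em during kinetic caspase 1 run (50 nM enzyme, 5 uM Ac-WEHD-AFC, HEPES pH 7.5, 10 mM DTT). Titration up to 57 uM; baseline from regression intercept, normalized to AFC standard curve.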
HADH2 inh – blocks human hydroxyacyl-CoA dehydrogenase type II | Potency, µM (titrated, usually from 57.1 µM), for inactives: at the top dose activity change, negative = inhibition, usual class: inhibitors | recombinant HADH2, NADH fluorescence, beta-hydroxybutyryl-CoA | 73,000 tested, 3.4% active | AID 886; note: potency is the fitted concentration of half-maximal effect; % is set by controls: 0 for no effect and ±100 for the full control effect; nearly all actives have a fitted effect of over 60% in size
Target sequence (Q99714 whole entry, looked up, one chain of several): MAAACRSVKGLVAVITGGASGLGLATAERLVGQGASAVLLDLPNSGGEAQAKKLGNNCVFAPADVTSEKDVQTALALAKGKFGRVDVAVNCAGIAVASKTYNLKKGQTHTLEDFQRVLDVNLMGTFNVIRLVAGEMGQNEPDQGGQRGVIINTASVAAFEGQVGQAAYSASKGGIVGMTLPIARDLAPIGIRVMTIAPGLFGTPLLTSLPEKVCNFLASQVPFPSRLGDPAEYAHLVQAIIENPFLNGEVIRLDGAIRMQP
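His-tagged recombinant enzyme from E. coli, 20 nM, preincubated 15 min RT with compound; reaction started with 1 mM NAD+ and 90 uM beta-hydroxybutyryl-CoA in 100 mM Tris-HCl pH 9.0. NADH fluorescence (ex 360/em 450) read over 4 min; last-minus-first difference.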
HSD17B inh – blocks hydroxysteroid 17-beta dehydrogenase activity; AID 893; 75,000 tested, 7.6% active; Potency, µM (top dose mostly 57.1 µM), inactives show at the top dose activity change, negative = inhibition, usual class: inhibitors; Q99714; recombinant HSD17B10, NADH fluorescence kinetic;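 note: the protocol describes HADH2 (HSD17B10) and not the HSD17B4 of the title; potency is the fitted concentration of half-maximal effect; % is set by controls: 0 for no effect and ±100 for the full control effect; nearly all actives have a fitted effect of over 70% in size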
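Enzyme plus compound, 15 min room temperature; substrate mix added (NAD+ 1 mM, beta-hydroxybutyryl-CoA 90 uM final); plates read kinetically for NADH fluorescence. HADH2 was His-tagged, E. coli-derived, 20 nM.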
* marks the source's active call; other numbers are inactive results; i = inactive; ? = inconclusive; / = not tested or not shown; [ ] = remark or other dose. Unless noted, calls come from the whole dose curve; as a rule, active = well fitted curve in the direction sought with a large enough effect; inconclusive = small, poorly fitted or top-dose-only effect, or another doubt; inactive = no such curve, though single readings can be large; an effect the other way counts as inactive or inconclusive.

SMILES | CRE-bla Fsk | 4-MU autofl | A350 fluor | AID923 | HADH2 inh | HSD17B inh
CC=O | 3.4% | / | / | 2.6% | -2.9% | -2.9%
COC(=O)[C@H]1C[C@@H]1[C@H](NC(=O)c1cc(C)nn1C)c1ccccc1 | 2.5% | / | / | -2.0% | 9.2% | 3.9%
C=CC[C@@H](C(=O)O)c1ccccc1 | 9.3%[7.6 µM] | i | i | -1.7%[11.5 µM] | -0.3%[11.4 µM] | 8.8%[11.4 µM]
CCOC(=O)C1CSC(Cc2ccc(OCc3ccc([N+](=O)[O-])cc3)cc2)N1 (configuration not stated) | / | / | / | -1.0% | ? | -14.5%
CCCN(Cc1cc2cc(C)ccc2[nH]c1=O)C(=O)c1cccc(OC)c1 | ? | ? | ? | 1.7% | -2.3% | ?
COc1ccc(C2CC(=O)N3CN(c4ccccc4F)CSC3=C2C#N)cc1OC (configuration not stated) | ? | / | / | 19.6% | 1.26µM* | 25.1µM*
O=C=Nc1ccc(Cc2ccc(N=C=O)cc2)cc1 | -3.5% | / | / | 3.8% | 1.2% | -2.5%
CC1CCCCN1CC(=O)Nc1sc2c(c1C#N)CCC2 (configuration not stated) | -9.9% | i | i | 4.0% | -8.6% | -19.4%
O=C(CSc1nc(Nc2ccccc2)nc(N2CCOCC2)n1)Nc1ccc2c(c1)OCCO2 | 6.31µM* | i | i | -1.9% | 7.2% | -19.5%
Cc1nc(N2CCOCC2)c2nc(-c3ccccc3)n(CC3CCN(C)CC3)c2n1 | 4.0% | / | / | 1.6% | ? | 25.1µM*
Cc1noc(C)c1C(=O)N1CCC2(CC1)CN(c1ncccn1)C2 | -1.8% | i | i | -1.0% | -2.0% | ?
CO[C@H]1COC(=O)C/C=C\[C@@H](C)COC(=O)[C@H]2CCCN2C(=O)C/C=C\[C@H]1C | / | / | / | -0.3%[11.5 µM] | 3.7%[11.4 µM] | -1.2%[11.4 µM]
COc1ccc(CNc2ccnc(-c3cccc(NS(C)(=O)=O)c3)n2)c(OC)c1 | ? | i | i | 3.5% | -10.6% | -10.3%
COCCNC(=O)C(c1ccc(C)o1)N(C(=O)c1snc(C(N)=O)c1N)c1cccc(C)c1 (configuration not stated) | -1.4% | 1.7e-07M* | 1.44e-07M* | 7.2% | 1.2% | 31.6µM*
CN(C(=O)c1ccccc1C(=O)O)C1CC(C)(C)NC(C)(C)C1 | -3.6% | / | / | 3.0% | 2.7% | 2.4%
O=C(CSc1nc(-c2ccco2)cc(C(F)(F)F)n1)NCC1CCCO1 (configuration not stated) | 16.2% | ? | 1.11e-08M* | -0.1% | -12.1% | ?
CN1CCN(S(=O)(=O)c2cccc(C(=O)Nc3sc4c(c3C(N)=O)CCCC4)c2)CC1 | 0.794µM* | 1.91e-07M* | 3.1e-07M* | -0.3% | 57.0% | -23.4%
COc1ccc(CCn2c(C)cc3c(c2=O)C(c2ccc4c(c2)OCO4)C(C#N)=C(N)O3)cc1OC (configuration not stated) | / | 2.84e-08M* | 3.4e-08M* | / | / | /
CCOc1ccc2[nH]c(=O)c(CN(Cc3ccc(C)cc3)C(=O)N3CCCC3)cc2c1 | 2.2% | 3.53e-08M* | 2.69e-08M* | 1.1% | 23.0% | ?
O=c1nc2s/c(=C\c3ccco3)c(=O)n2nc1Cc1ccc(F)cc1 | 3.2% | i | i | 4.4% | ? | 25.1µM*
CN(C)C(=O)c1ccc(-c2cncnc2N2CCNCC2)cc1 | -6.1% | i | i | 4.1% | 6.7% | -0.7%
CCOC(=O)c1c(N)sc2c(NC(C)=O)cccc12 | 27.0% | 1.75e-08M* | 2.36e-08M* | 1.5% | -2.9% | 1.0%
Cn1c2ccccc2c2nnc(SCN3C(=O)c4ccccc4C3=O)nc21 | ? | i | i | 1.3% | 7.3% | -10.6%
COc1c(C)cccc1C(=O)Nc1cc(-c2nn3c(C)nnc3s2)ccc1C | 2.51µM* | / | / | 1.4% | 4.9% | -8.9%
CCC[C@@H]1C[C@@]1(CCC)C(NC(=O)c1cccs1)c1ccc(Cl)cc1 (some centres not stated) | 0.1% | / | / | -0.8% | 10.3% | 5.4%
CC(C)NCC[C@@H](O)c1cc2ccccc2o1 | -9.2%[7.6 µM] | i | i | 0.8%[11.5 µM] | 9.8%[11.4 µM] | 13.4%[11.4 µM]

From PubChem BioAssay
